The values that follow come from PubChem BioAssay (NCI).

Compounds without any hit were thinned out: in the full panel of roughly 83,000, 20% have a hit.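 Plates (96-well) were seeded with cells, treated with compound at one concentration, and incubated for 48 hours before percent growth was determined.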 A number with no mark means an inactive call. The source made the active and inactive calls. How the source made its calls: active means growth percent below 10; inactive means the rest.

Test systems include SR leukemia; RPMI-8226 leukemia; OVCAR-8 ovarian; OVCAR-5 ovarian; OVCAR-4 ovarian; SK-OV-3 ovarian; IGROV1 ovarian; HS 578T breast; NCI/ADR-RES ovarian; OVCAR-3 ovarian.
Common to all, as to assay: NCI-60 one-dose screen, 48 h (100 = growth as untreated, 0 = no growth, -100 = all killed)
Settings in all cases: 10 µM unless noted

`CC(=O)C(CO)C(=O)Nc1ccccc1` (stereo unspecified): the growth in the assay on SR leukemia is 94.8%; with RPMI-8226 leukemia, 103%; with OVCAR-8 ovarian it was 109%; in the assay on OVCAR-5 ovarian, 102%; in the assay on OVCAR-4 ovarian, 98%; with SK-OV-3 ovarian, 93.8%. Moreover, the growth is 105% in the assay on IGROV1 ovarian, 118% with HS 578T breast and 103% with NCI/ADR-RES ovarian.

In the case of `CC(=O)Nc1ccc(CC#N)cc1Br`, the growth was 112% with SR leukemia; 109% in the assay on RPMI-8226 leukemia; 110% in the assay with OVCAR-8 ovarian; 109% with OVCAR-5 ovarian; 98.2% in the assay with OVCAR-4 ovarian; 104% in the assay with SK-OV-3 ovarian. The values for the growth in the assay on IGROV1 ovarian, in the assay with HS 578T breast and in the assay on NCI/ADR-RES ovarian were 110%, 89.9% and 116%, respectively.

`CC1CCCCC[N+]12CCCC2` (stereo unspecified): the growth is 91.7% in the assay with SR leukemia; 100% with RPMI-8226 leukemia; 101% in the assay on OVCAR-8 ovarian; 106% in the assay on OVCAR-5 ovarian; 113% in the assay with OVCAR-4 ovarian; 98.1% in the assay with SK-OV-3 ovarian. For the same compound, the growth with IGROV1 ovarian is 102%; with HS 578T breast, 112%; with NCI/ADR-RES ovarian, 111%.

Consider `C=CN(C)S(C)(=O)=O`, for which the growth with SR leukemia was 14.2%; in the assay with RPMI-8226 leukemia, 16.8%; in the assay on OVCAR-8 ovarian, 34.8%; in the assay on OVCAR-5 ovarian it was 90.9%; with OVCAR-4 ovarian it was 70.4%; in the assay with SK-OV-3 ovarian, 13.8%. For the same compound, the growth was 51.5% in the assay with IGROV1 ovarian, -14.1% (active) in the assay on OVCAR-3 ovarian and 20.1% in the assay with NCI/ADR-RES ovarian.

On to `CCCNC(=O)Oc1ccc(/C(=C(/CC)Cc2ccccc2)c2ccc(OCCN(CC)CC)cc2)cc1`, for which the growth with SR leukemia is -28.6% (active); with RPMI-8226 leukemia, 41.6%; in the assay on OVCAR-8 ovarian it was 80.3%; in the assay on OVCAR-5 ovarian it was 95.5%; in the assay with OVCAR-4 ovarian it was 85.8%; in the assay on SK-OV-3 ovarian it was 88.4%. Moreover, the growth with IGROV1 ovarian was 85.9%; in the assay on HS 578T breast it was 59%; in the assay with NCI/ADR-RES ovarian, 75.3%.

`CCCCCCCCCCCCCCCCCC1=NCCN1CS(=O)(=O)O`: the growth with SR leukemia was -3.33% (active); in the assay on RPMI-8226 leukemia it was 65%; in the assay with OVCAR-8 ovarian, 36.1%; with OVCAR-5 ovarian, 76.9%; in the assay on OVCAR-4 ovarian it was 82.4%; with SK-OV-3 ovarian, 70.4%. In addition, the figures for the growth in the assay with IGROV1 ovarian, in the assay on OVCAR-3 ovarian and with NCI/ADR-RES ovarian were -23.8% (active), 50.9% and 59.2%, respectively.

Consider `O=C1NCCN1/N=C/c1c(Cl)nc2n1CCS2`, for which the growth in the assay with SR leukemia is 59.4%; in the assay on RPMI-8226 leukemia, 63.7%; with OVCAR-8 ovarian, 115%; in the assay with OVCAR-5 ovarian, 102%; with OVCAR-4 ovarian it was 113%; in the assay with SK-OV-3 ovarian, 111%. Also, the growth is 84% with IGROV1 ovarian, 139% with HS 578T breast and 114% in the assay on NCI/ADR-RES ovarian.

As for `CCCCCCNc1nc(N2CCOCC2)c2[nH]c(NCCCCCC)nc2n1`, the growth in the assay with SR leukemia is -29.2% (active); in the assay with RPMI-8226 leukemia, -44.4% (active); in the assay with OVCAR-8 ovarian it was -67.7% (active); in the assay with OVCAR-5 ovarian, -92% (active); in the assay on OVCAR-4 ovarian it was -88.9% (active); in the assay on SK-OV-3 ovarian, -97.1% (active). The results for the growth with IGROV1 ovarian, in the assay on OVCAR-3 ovarian and with NCI/ADR-RES ovarian were -55.4% (active), -98.1% (active) and -98% (active), respectively.

With `CC(Br)c1nc2ccccc2cc1C(N)=O` (stereo unspecified), the growth was 74.9% in the assay on SR leukemia; 100% in the assay on RPMI-8226 leukemia; 112% in the assay on OVCAR-8 ovarian; 108% in the assay with OVCAR-5 ovarian; 109% with OVCAR-4 ovarian; 95.3% in the assay with SK-OV-3 ovarian. Further, the growth was 108% with IGROV1 ovarian and 109% in the assay on NCI/ADR-RES ovarian.

For `CC1=C(C)C[C@]2(C(=O)O[C@H]3CCCC[C@@H]32)[S@](=O)C1`, the growth was 92.3% in the assay with SR leukemia; 111% with RPMI-8226 leukemia; 105% in the assay on OVCAR-8 ovarian; 114% in the assay on OVCAR-5 ovarian; 106% in the assay on OVCAR-4 ovarian; 110% in the assay with SK-OV-3 ovarian. For the same compound, the growth in the assay with OVCAR-3 ovarian is 107%; in the assay on HS 578T breast it was 107%; with NCI/ADR-RES ovarian, 104%.

`Nc1ccc(S(=O)(=O)c2ccc(NO)cc2)cc1`: the growth is 129% with SR leukemia; 106% in the assay on RPMI-8226 leukemia; 95.6% in the assay on OVCAR-8 ovarian; 80.4% in the assay on OVCAR-5 ovarian; 88.6% in the assay with OVCAR-4 ovarian; 94.2% with SK-OV-3 ovarian. The results for the growth in the assay on IGROV1 ovarian, with HS 578T breast and in the assay with NCI/ADR-RES ovarian were 1.89% (active), 97% and 90.3%, respectively.

Turning to `CCCOC(=O)c1c(C)n(C)c2scc[n+]12`, the growth was 13.6% with SR leukemia; 54.8% in the assay on RPMI-8226 leukemia; 72.8% with OVCAR-8 ovarian; 75.1% in the assay on OVCAR-5 ovarian; 73.8% in the assay on OVCAR-4 ovarian; 93.9% in the assay on SK-OV-3 ovarian. For the same compound, the values for the growth in the assay on IGROV1 ovarian, in the assay with HS 578T breast and in the assay on NCI/ADR-RES ovarian were 15.9%, 77.6% and 78.9%, respectively.

`CCCCCCCCCc1cc[n+](CC(=O)c2ccc([N+](=O)[O-])cc2)cc1`: the growth in the assay with SR leukemia was -14.3% (active); in the assay on RPMI-8226 leukemia it was -25.8% (active); with OVCAR-8 ovarian, 11.7%; in the assay on OVCAR-5 ovarian, 18.9%; in the assay with OVCAR-4 ovarian it was 19.8%; in the assay on SK-OV-3 ovarian, 50%. The growth was 26.6% in the assay on IGROV1 ovarian, 3.13% (active) in the assay with OVCAR-3 ovarian and 66.3% with NCI/ADR-RES ovarian.

In the case of `CCOC(=O)c1cc(-c2ccc(OC)cc2)[nH]c1NNC(=O)CCOC`, the growth with SR leukemia was 87.7%; with RPMI-8226 leukemia it was 98.2%; with OVCAR-8 ovarian it was 106%; in the assay on OVCAR-5 ovarian, 100%; with OVCAR-4 ovarian, 113%; with SK-OV-3 ovarian it was 105%. Besides, the values for the growth in the assay on IGROV1 ovarian, with HS 578T breast and in the assay on NCI/ADR-RES ovarian were 2.76% (active), 104% and 125%, respectively.

`Oc1ccc2ccccc2c1/C=N\Nc1ccccn1`: the growth in the assay with SR leukemia was 8.32% (active); in the assay with RPMI-8226 leukemia, 25.2%; in the assay on OVCAR-8 ovarian it was 14.5%; with OVCAR-5 ovarian it was 65.3%; with OVCAR-4 ovarian it was 8.67% (active); in the assay on SK-OV-3 ovarian, 19.8%. For the same compound, the growth was -4.78% (active) with IGROV1 ovarian, 5.04% (active) in the assay with OVCAR-3 ovarian and 0.917% (active) in the assay with NCI/ADR-RES ovarian.

For the compound `O=S(=O)(O)CCI`, the growth with SR leukemia was 116%; in the assay on RPMI-8226 leukemia, 115%; in the assay with OVCAR-8 ovarian, 113%; in the assay with OVCAR-5 ovarian, 108%; with OVCAR-4 ovarian it was 105%; with SK-OV-3 ovarian, 111%. In addition, the growth with IGROV1 ovarian was 110%; in the assay on HS 578T breast, 100%; in the assay with NCI/ADR-RES ovarian, 105%.

Consider `O=C1C(Br)=CC2C1C1C3CCC3C2(Br)C12OCCO2` (stereo unspecified), for which the growth in the assay with SR leukemia was 4.59% (active); in the assay with RPMI-8226 leukemia, 7.82% (active); with OVCAR-8 ovarian, 28.5%; in the assay with OVCAR-5 ovarian it was 33.5%; with OVCAR-4 ovarian, 59.2%; with SK-OV-3 ovarian, 32.1%. Further, the growth with IGROV1 ovarian was 36.7%; with OVCAR-3 ovarian, 12.5%; in the assay on NCI/ADR-RES ovarian it was 51.3%.

As to `COc1ccc(OC)c(Cn2cc3c(c2-c2ccccc2)CCc2cnoc2-3)c1`, the growth in the assay with SR leukemia is 22%; in the assay on RPMI-8226 leukemia it was 61.1%; with OVCAR-8 ovarian, 79%; in the assay on OVCAR-5 ovarian it was 90.8%; in the assay on OVCAR-4 ovarian, 77.6%; in the assay on SK-OV-3 ovarian, 48.2%. The growth in the assay on IGROV1 ovarian is 44.7%; with HS 578T breast it was 59.3%; in the assay with NCI/ADR-RES ovarian, 20.5%.
